Measurements: PubChem BioAssay (Tox21)
Unmarked numbers belong to inactive results. Records with an inconclusive call do not appear. Where a call stands in place of a potency, no number is given. Active and inactive are the calls of the source. Unless noted, calls follow the shape of the dose curve; as a rule, active = well fitted curve in the direction sought with a large enough effect in the repeat runs; inconclusive = weak or mixed curves; inactive = no such curve, though single readings can be large; an effect the other way counts as inactive or inconclusive.

Legend:
[1] = qHTS assay to identify small molecule agonists of the hypoxia (HIF-1) signaling pathway - cell viability counter screen (AID 1224844; calls by dose curve; also: nearly all actives have a fitted effect of over 50% in size; also: potency is read from the fitted curve at half-maximal effect)
Summary of the method: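 Same wells as the HIF-1 reporter screen; ME-180 cells carrying HRE-bla, 17 hr treatment at 37C; CellTiter-Glo luminescence read after 30 min at room temperature.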

[2] = qHTS assay to identify small molecule agonists of the hypoxia (HIF-1) signaling pathway (AID 1224846; active = well fitted activation curve with a large enough effect in the signal ratio in the repeat runs, not every such curve was filed as active; the % refers to the signal ratio)
Summary of the method: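 In ME-180 cells bearing an HRE-bla construct, 17 h treatment with DMSO-dissolved compounds at 37C was followed by CCF4-AM loading to quantify reporter induction.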

[3] = qHTS assay to identify small molecule agonists of H2AX - cell viability counter screen (AID 1224847; calls by dose curve; also: nearly all actives have a fitted effect of over 30% in size; also: potency is read from the fitted curve at half-maximal effect)
Summary of the method: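 Cells plated first: CHO-K1, 1000 per well in 10% FBS medium, incubated overnight at 37C. Then 15-point compound titration added (final DMSO 0.76%) for 3 hr. Finally CellTiter-Glo added and luminescence read.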

[4] = qHTS RealTime-Glo MT Cell Viability Assay in HEK293 cells - 32 hour (AID 1224868); also: nearly all actives have a fitted effect of over 50% in size; also: potency is read from the fitted curve at half-maximal effect
Summary of the method: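 Homogeneous bioluminescent viability format in HEK293 cells (600 cells/well). Following 5 h at 37 C/5% CO2, 23 nL compound was pintooled; the signal was measured repeatedly during 40 h incubation.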

[5] = A CellTox Green Cytotoxicity Assay to monitor cytotoxicity in HEK293 cells - 0 hour (AID 1224869); also: nearly all actives have a fitted effect of over 50% in size
Summary of the method: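 Homogeneous no-lysis format: HEK293 cell suspension mixed with CellTox Green reagent, seeded, incubated 5 h at 37 C/5% CO2, then dosed by pintool with compound in DMSO.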

[6] = qHTS assay to identify small molecule agonists of H2AX (AID 1224845; active = well fitted activation curve with a large enough effect in the signal ratio in the repeat runs, not every such curve was filed as active; the % refers to the signal ratio)
Summary of the method: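 Wild-type CHO-K1 cells, plated overnight, exposed 3hr at 37C to 15 concentrations (0.76% DMSO final). Lysed, then HTRF anti-pH2AX (S139) cryptate and anti-H2AX-d2 antibodies, 24 hr room temperature; 665/620 nm emission read.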

[7] = qHTS RealTime-Glo MT Cell Viability Assay in HepG2 cells - 24 hour (AID 1224867); also: nearly all actives have a fitted effect of over 50% in size
Summary of the method: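 Cell number in HepG2 cultures estimated from NanoLuc luminescence generated by metabolic reduction of a prosubstrate by living cells. The homogeneous, nonlytic format allowed repeated reads at 0, 8, 16, 24, 32 and 40 h of compound exposure.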

[8] = qHTS assay to identify small molecule antagonists of the estrogen related receptor (ERR) signaling pathway from Tox21 library (AID 1224848); also: nearly all actives have a fitted effect of over 50% in size; also: potency is read from the fitted curve at half-maximal effect
Summary of the method: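 Compounds dissolved in DMSO are pin-transferred onto ERR reporter cells (2,000 per well) that have settled for 6 h at 37 C. Plates then incubate 18 h at 37 C before ONE-Glo luciferase reagent and a luminescence read 30 min later.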

[9] = qHTS assay to identify small molecule agonists of the estrogen related receptor (ERR) signaling pathway from Tox21 library (AID 1224849; calls by dose curve; also: nearly all actives have a fitted effect of over 15% in size); conditions: ERR reporter cell line, ONE-Glo luciferase, 18 h; at 92.4 µM (top of the series) unless noted
Summary of the method: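 Reporter cells (ERR, NTP source) treated with Tox21 10K compounds 18 h, 37 C. Readout: ONE-Glo luminescence, 30 min RT.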

| SMILES | Potency [1] | outcome [2] | Potency [3] | Potency [4] | Potency [5] | outcome [6] | outcome [7] | Potency [8] | activity change, positive = activation [9] |
| --- | --- | --- | --- | --- | --- | --- | --- | --- | --- |
| C(=C(c1ccccc1)c1ccccc1)c1ccccc1 | inactive | inactive | 80 µM (active) | inactive | inactive | – | – | – | – |
| NC1CCN(c2cccc(Cl)n2)CC1 | inactive | – | inactive | inactive | inactive | inactive | inactive | – | – |
| CC(C)=CCC/C(C)=C/C(=O)O | inactive | inactive | – | inactive | inactive | inactive | inactive | – | – |
| O=C1C(CCS(=O)c2ccccc2)C(=O)N(c2ccccc2)N1c1ccccc1 (stereo unspecified) | inactive | – | – | inactive | inactive | – | inactive | – | – |
| NC(=O)Nc1nc2ccccc2[nH]1 | inactive | inactive | – | inactive | inactive | inactive | – | – | – |
| O=C(O)Cc1cc(I)c(Oc2cc(I)c(O)c(I)c2)c(I)c1 | 24.1 µM (active) | – | inactive | inactive | inactive | – | inactive | – | – |
| CCCCOCC(C)OCC(C)O (stereo unspecified) | inactive | inactive | inactive | inactive | inactive | inactive | inactive | – | – |
| CC(=O)OC(C)(C)C | inactive | inactive | – | inactive | inactive | inactive | – | inactive | 0.24% |
| CC(O)CN(CCCN(C)C)CCCN(C)C (stereo unspecified) | inactive | inactive | inactive | inactive | inactive | – | inactive | – | – |
| Cc1c(C)n(CCN(C)C)c2ccc(C(=O)OCCN(C)C)cc12 | – | – | inactive | – | inactive | – | inactive | inactive | -20.1% [at 42.5 µM] |
| CSc1nc(NC2CC2)nc(NC(C)(C)C)n1 | inactive | inactive | – | 24.5 µM (active) | inactive | inactive | inactive | – | – |
| CCN(CC)C(=O)c1ccc(O)c(OC)c1 | inactive | – | – | inactive | inactive | inactive | – | – | – |
| CCCCN(CCO)CCO | inactive | inactive | – | inactive | inactive | inactive | – | inactive | 3.71% |
| COc1cc(C)cc(O)c1 | inactive | inactive | inactive | inactive | inactive | inactive | – | – | – |
| OC1OC[C@@H](O)[C@H](O)[C@H]1O (stereo partly specified) | inactive | inactive | inactive | inactive | inactive | inactive | inactive | – | – |
| O=C(O)/C=C/c1ccc(Cn2ccnc2)cc1 | inactive | – | inactive | inactive | inactive | inactive | inactive | – | – |
| CN(C)C(=O)C(CCN1CCC(O)(c2ccc(Cl)cc2)CC1)(c1ccccc1)c1ccccc1 | – | – | – | 10.7 µM (active) | inactive | – | – | 21.1 µM (active) | -39.4% [at 42.5 µM] |
| CC(C)(O)c1ccccc1 | inactive | inactive | inactive | inactive | inactive | – | inactive | inactive | – |
| CCCCCCCCCCCCI | – | inactive | inactive | inactive | inactive | inactive | – | – | – |
| OCCCCCCO | inactive | inactive | inactive | inactive | inactive | – | inactive | – | – |
| CC(=O)N[C@@H](CCC(N)=O)C(=O)O | inactive | inactive | inactive | inactive | inactive | inactive | inactive | – | – |
| Nc1[nH]c(=O)ncc1F | inactive | – | inactive | inactive | inactive | – | inactive | inactive | -0.92% [at 42.5 µM] |
| c1ccc(CCCc2ccccn2)cc1 | inactive | inactive | – | inactive | inactive | inactive | – | inactive | 34.3% (active) |
| C=C(C)C(=O)NCCCN(C)C | inactive | inactive | inactive | inactive | inactive | inactive | inactive | – | – |
| CC1=CCC2C(C1)C2(C)C (stereo unspecified) | inactive | inactive | inactive | inactive | inactive | inactive | inactive | – | – |
| O=[N+]([O-])c1ccc(Oc2ccc([N+](=O)[O-])cc2)cc1 | inactive | inactive | inactive | – | inactive | – | inactive | inactive | -4.74% |
| O=C(O)/C=C/c1ccc(/C=C/C(=O)O)cc1 | inactive | inactive | inactive | inactive | inactive | inactive | inactive | – | – |
| [O-][N+](=Nc1ccccc1)c1ccccc1 | inactive | inactive | – | inactive | inactive | inactive | inactive | – | – |
| CC(C)(O)C(=O)c1ccc(OCCO)cc1 | inactive | inactive | inactive | inactive | inactive | inactive | inactive | – | – |
